Target: Interleukin-8 (IL8, CXCL8), C-terminal His-tagged (Homo sapiens, UniProt P10145 SEQ:1-72)
Assay: competition; competition TR-FRET; L1 mutant
Settings: tags: C-terminal 6xHis (Sino Biological); ssRNA; 2'-F G, 2'-OMe A/C/U, 5' C6NH2, 3' idT
Procedure: Activity of each of these variants were tested using a time resolved competition TR-FRET assay in which the labeled parent Aptamer 3 was competed with increasing concentrations of unlabeled variants for binding to IL8 (FIG. 14). Briefly, 2-fold dilutions of thermally equilibrated aptamers were made in TR-FRET Buffer (50 mM MOPS, pH 7.4, 125 mM NaCl, 5 mM KCl, 50 μM CHAPS, 0.1 mg/mL BSA, 1 mM CaCl₂, and 1 mM MgCl₂). 5 μL of aptamer or control solution was added to 5 μl mix of 10 nM C-terminal His-tagged-IL8, 60 nM ALEXA FLUOR® 647-labeled Aptamer, and 5 nM anti-His-Eu (Perkin Elmer) in a black wall low volume 384 well plate (Greiner). For control, 5 μl of 1000-fold excess of unlabeled parent aptamer or 5 μl TR-FRET buffer alone was added to the mix of ALEXA FLUOR® 647-labeled aptamer, His-IL8, and anti-His-Eu. The plate was covered with a plate seal and subsequently incubated in the dark for 1 hour at room temperature. The plate was read on a Biotek CYTATION™ 5 plate reader. Samples were excited at 330 nm and fluorescent values were collected at 665 nm. Data analysis was performed by subtracting the background value and plotting as percent inhibition, normalized to baseline in the absence of competitor. The values were fit by [Inhibitor] vs. response—Variable slope (four parameters) using GraphPad Prism Version 7.0 and then normalized to aptamer control to obtain an IC₅₀ relative to parent aptamer. Data is presented as log values of relative IC₅₀.
To confirm the sequence conservation of this loop, variants of Aptamer 32 were made (4 base pair S1 version of parent Aptamer 8) where each position of L1 was individually replaced with the other 3 bases and tested for binding in the competition TR-FRET assay.

Binding signal, > 10 fold worse than Aptamer 8:
CGGUGGGCAAUGUGAGAUGGGUUGCCG
CGGUGAGAAAUGUGAGAUGGGUUGCCG
CGGUGCGAAAUGUGAGAUGGGUUGCCG
CGGUAGGAAAUGUGAGAUGGGUUGCCG
CGGUCGGAAAUGUGAGAUGGGUUGCCG
CGGUGGGGAAUGUGAGAUGGGUUGCCG
CGGUGGUAAAUGUGAGAUGGGUUGCCG
CGGUGUGAAAUGUGAGAUGGGUUGCCG
CGGUGGGUAAUGUGAGAUGGGUUGCCG
CGGUGGCAAAUGUGAGAUGGGUUGCCG
CGGUUGGAAAUGUGAGAUGGGUUGCCG
CGGUGGAAAAUGUGAGAUGGGUUGCCG

— patent US20210230599, “STEM-LOOP COMPOSITIONS AND METHODS FOR INHIBITING INTERLEUKIN-8” (VITRISA THERAPEUTICS, INC., published 2021)
